Source: PubChem (National Center for Advancing Translational Sciences (NCATS))
CtBP-E1A blk: qHTS Assay for Inhibitors of the CtBP/E1A Interaction; CtBP / adenovirus E1A interaction (AlphaScreen); AlphaScreen GST-E1A/His-CtBP binding, 1536-well; stronger effect = lower value; 340,000 tested, 0.49% active; activity change, % (no concentration beside the values)
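Protein mix (5X: 125 nM each GST-E1A, His-CtBP) was incubated with pinned compound 2 h at 37 deg C in dark, in 50 mM Tris pH 8.0 buffer with 300 mM NaCl. Glutathione donor and nickel acceptor beads followed; AlphaScreen signal read after 1 h.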
PKM2 act: qHTS Assay for Activators of Human Muscle isoform 2 Pyruvate Kinase; Pyruvate kinase PKM (Homo sapiens), P14618; AID 1631, 2009; 260,000 tested, 0.34% active; Potency, µM (series often up to 57.5 µM), actives largely listed as activators; purified PKM2, Kinase-Glo ATP luminescence, activation; response scale: 0% is enzyme alone, no compound; active = well fitted activation curve with a large enough effect; inconclusive = small, poorly fitted or top-dose-only effect; inactive = no such curve, though single readings can be large or run the other way; also: nearly all actives have a fitted effect of over 55% in size
Target sequence (P14618 whole entry, looked up, canonical isoform): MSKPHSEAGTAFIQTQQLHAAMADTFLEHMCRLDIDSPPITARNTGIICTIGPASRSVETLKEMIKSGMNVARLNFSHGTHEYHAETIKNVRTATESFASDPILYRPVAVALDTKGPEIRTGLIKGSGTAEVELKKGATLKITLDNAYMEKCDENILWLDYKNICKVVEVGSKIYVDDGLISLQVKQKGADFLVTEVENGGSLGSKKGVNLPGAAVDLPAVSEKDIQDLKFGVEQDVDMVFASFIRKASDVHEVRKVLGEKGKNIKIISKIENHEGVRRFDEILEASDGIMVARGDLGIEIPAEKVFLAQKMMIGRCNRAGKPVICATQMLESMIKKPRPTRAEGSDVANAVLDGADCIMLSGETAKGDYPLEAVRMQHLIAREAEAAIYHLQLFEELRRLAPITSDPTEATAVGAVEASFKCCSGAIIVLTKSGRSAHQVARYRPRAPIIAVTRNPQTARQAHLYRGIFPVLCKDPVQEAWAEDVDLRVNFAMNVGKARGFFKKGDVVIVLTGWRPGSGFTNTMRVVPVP
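Purified hPK-M2 (>95% pure) converted ADP (0.1 mM final) to ATP with 0.5 mM PEP in 50 mM imidazole pH7.2, KCl, MgCl2, Tween 20, BSA; 1 h at room temperature. ATP detected by Kinase-Glo luminescence.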
MBNL1 CUG block: qHTS Assay for Inhibitors of MBNL1-poly(CUG) RNA binding. TR-FRET MBNL1-His/biotin-(CUG)12 binding, 665/545 ratio. Potency, µM (series often up to 57.5 µM), actives largely listed as inhibitors. 280,000 tested, 0.036% active. AID 2675, 2010; active = well fitted inhibition curve with a large enough effect in the signal ratio, with a control signal flat, not every such curve was filed as active; inconclusive = small, poorly fitted or top-dose-only effect, or effect the other way, or a change in a side signal; inactive = no such curve, though single readings can be large or run the other way; the % refers to the signal ratio
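TR-FRET readout: Ex 340 nm, 665/545 nm emission ratio, normalized to buffer-only (basal) and MBNL1-(CUG)12 controls. Complex of MBNL1-His with Biotin-(CUG)12, compounds 92 nM–58 uM, incubated 60 min at room temperature.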
Six1-Eya2 inh: qHTS Assay for Inhibitors of the Six1/Eya2 Interaction; Homeobox protein SIX1 (Homo sapiens) + Protein phosphatase EYA2 (Homo sapiens), …; 360,000 tested, 0.56% active; activity change, % (no concentration beside the values); AlphaScreen GST-Six1/His-Eya2 binding, biochemical; stronger effect = lower value
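AlphaScreen with GST-Six1 and His-Eya2 (5X mix: 250 nM and 500 nM), glutathione donor and nickel acceptor beads; buffer 50 mM Tris pH 8.0, 300 mM NaCl, 1 mM TCEP; 1 h at 37 C in the dark.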
Large screens that a line does not name were inactive. Rows were chosen to be rich in hits. Some 0.93% of all compounds tested hit in one or more screens of this group. Rule as the data show it, unless noted: active = activity change below about -65%; inconclusive = mostly about -30% to -63%; inactive = weaker than that.

NC(=S)NN=Cc1nccc2ccccc12	CtBP-E1A blk -94.1, Six1-Eya2 inh -81.2 (no result: PKM2 act, MBNL1 CUG block)
c1ccc(OCc2nn3c(Cn4cnc5ccccc54)nnc3s2)cc1	PKM2 act 4.5µM
COc1cc(OC)cc(C(=O)NNC(=O)c2ccccn2)c1	CtBP-E1A blk -90.0, Six1-Eya2 inh -91.5
Fc1cccc(CSc2ccc3nnc(-c4cccnc4)n3n2)c1	CtBP-E1A blk inconclusive, Six1-Eya2 inh -67
CCCCC(=O)N(C)c1c(CC)nc2c(OCc3cc(Cl)cc(Cl)c3)cccn12	none (no result: PKM2 act, MBNL1 CUG block)
COc1ccc(OC)c(S(=O)(=O)n2nnc3ccccc32)c1	Six1-Eya2 inh inconclusive
C[C@H]1Cn2cnc(C(=O)Nc3cccc(Cl)c3)c2C(=O)N1	none (no result: PKM2 act, MBNL1 CUG block)
CCCCNC(=O)C[C@@H]1C[C@@]2(C(=O)OCC)CCCC=C2N(CCC2=CCCCC2)C1=O	none (no result: PKM2 act, MBNL1 CUG block)
O=C(N/N=C/c1ccc(O)cc1O)C(=O)N/N=C/c1ccc(O)cc1O	CtBP-E1A blk -92, Six1-Eya2 inh -68
Oc1ccc(-n2cccc2/C=N/n2cnnc2)cc1	none
COc1cnc(-c2ccccn2)nc1Oc1ccccc1	CtBP-E1A blk -67, Six1-Eya2 inh inconclusive (no result: MBNL1 CUG block)
CCOc1ccc(N(CC(=O)OC)S(=O)(=O)c2ccc3c(c2)n(C)c(=O)c(=O)n3C)cc1	none
CCC1=C(OC(=O)N(CC)CC)N2C(=O)OC(=NCCOC)[C@]2(C)[C@H]2C1=CC[C@H]1C(=O)N(C)C(=O)[C@H]12	none (no result: CtBP-E1A blk, MBNL1 CUG block, Six1-Eya2 inh)
O=C(C[n+]1ccccc1)N/N=C/c1cc(Br)ccc1O	Six1-Eya2 inh -88 (no result: PKM2 act)
CCOc1ccccc1NC(=O)CSc1ccc2nnc(-c3cccnc3)n2n1	CtBP-E1A blk -85, Six1-Eya2 inh -79
COc1cc(/C=C(\C#N)C(=O)Nc2cccc(C(=O)O)c2)ccc1OCc1ccc(F)cc1	CtBP-E1A blk -70
CC(=O)c1ccc(OCCCC(=O)NNC(=O)c2ccccn2)cc1	CtBP-E1A blk -70.2, Six1-Eya2 inh inconclusive (no result: PKM2 act, MBNL1 CUG block)
COc1ccc(-c2csc(C(C)(O)c3cccc(F)c3)n2)cn1 (configuration not stated)	none (no result: PKM2 act, MBNL1 CUG block)
CCN1/C(=C/c2ccc3ccccc3[n+]2CCCS(=O)(=O)[O-])C=Cc2cc(C)ccc21	CtBP-E1A blk inconclusive, MBNL1 CUG block inconclusive (no result: PKM2 act)
FC(F)(F)c1cccc(-n2cccc2/C=N/n2cnnc2)c1	PKM2 act 20µM
CCN1CCC(O)(/C=C/c2ccc(C(C)C)cc2)C(C(=O)/C=C/c2ccc(C(C)C)cc2)C1 (configuration not stated)	none (no result: PKM2 act, MBNL1 CUG block)
COc1cc(OC)c(OC)cc1/C=N/NC(=O)C[n+]1ccccc1	none (no result: MBNL1 CUG block)
CC(=O)Nc1ccc2c(c1)C(=O)c1ccccc1C2=O	CtBP-E1A blk inconclusive, MBNL1 CUG block inconclusive, Six1-Eya2 inh inconclusive
CN(C)c1ccc(/C=N/NC(=O)CNC(=O)c2ccc3c(c2)OCCO3)cc1	none
O=C1CSC(=S)N1N=Cc1ccccc1O	Six1-Eya2 inh -90.2 (no result: PKM2 act, MBNL1 CUG block)
COc1ccc([C@]23Cc4cc(OC)c(OC)cc4C(O2)C2=C(CCCC2=O)O3)cc1	none (no result: CtBP-E1A blk, Six1-Eya2 inh)
C[C@@H]1CCCCO[C@H](CN(C)Cc2ccc3c(c2)OCO3)[C@@H](C)CN([C@H](C)CO)C(=O)c2cc(NC(=O)c3ccccc3)ccc2O1	none (no result: PKM2 act, MBNL1 CUG block)
Nc1c(C(=O)Nc2cccc(C(=O)O)c2)sc2nc3c(cc12)CCCC3	CtBP-E1A blk inconclusive, MBNL1 CUG block inconclusive
C/C(=N\NC(=O)C(C)Oc1ccc([N+](=O)[O-])cc1)c1ccccn1 (configuration not stated)	CtBP-E1A blk -93.8, Six1-Eya2 inh -88.4
CC(=O)C1=CCC(c2cccc3ccccc23)N(S(=O)(=O)c2ccc(C)cc2)C1 (configuration not stated)	none (no result: PKM2 act, MBNL1 CUG block)
CCc1cccc(CC)c1NC(=S)NCCc1c(C)[nH]c2ccccc12	none
COc1ccc(C(=O)NNC(=O)c2ccccn2)cc1	none (no result: CtBP-E1A blk)
CC12CCC(C(=O)N/N=C/c3ccc(O)cc3O)(OC1=O)C2(C)C (configuration not stated)	CtBP-E1A blk -88, Six1-Eya2 inh -68
COc1ccc(N2CCC(CNC(=S)Nc3cc(C)ccc3C)C2)cc1 (configuration not stated)	Six1-Eya2 inh -69 (no result: CtBP-E1A blk)
CCc1cccc(CC)c1NC(=S)NCCc1ccc(O)c(O)c1	PKM2 act 22µM
O=S(=O)(Nc1ccc(-n2cccc2)cc1)c1ccccc1	PKM2 act 16µM
CCCN1CC=C2C(C#N)=C(N)C(C#N)(C#N)C(c3cccc(OC)c3OC)C2C1 (configuration not stated)	MBNL1 CUG block inconclusive
COc1cccc(/C=N/NC(=O)CNC(=O)C2COc3ccccc3O2)c1O (configuration not stated)	CtBP-E1A blk -83, MBNL1 CUG block inconclusive, Six1-Eya2 inh inconclusive
